We go through 94 molecules from PubChem BioAssay AID463173 (ICCB-Longwood Screening Facility, Harvard Medical School, 2010).

Out of some 52,000 compounds screened, about 4,300 (8.3%) were called active. Many of the other results were omitted from the sample, so actives are more common in it than they were. Values without a mark were called inactive. No stated cut-off is given here; in the data, active means survival mostly below about 52% (no sharp cut-off); inactive means mostly above about 56%.

For the test, the system named is DeltatarO mutant. In words: growth inhibition of S. aureus wild type versus tarO mutant, primary screen, teichoic acid synthesis inhibitors, RN4220, OD600 (AID 463173). The following applies: OD600, 18 h, stronger effect = lower value, screened at 18.75 µg/mL (by protocol).
Turning to `Cc1cccc(-n2nnc(-c3nc(-c4cccs4)no3)c2N)c1C`, the survival is 60%.

For `COc1ccc(CNC(=O)c2ccc3c(c2)nc2n3CCCCC2)cc1`, the survival was 89%.

Turning to `CC(C)Cn1c(=O)c2ccccc2n2c(-c3ccc(Br)cc3)nnc12`, the survival was 94%.

For the molecule `COc1ccc(CCNC(=O)CSc2nc3ccccc3nc2Cc2ccc(Cl)cc2)cc1OC`, the survival was 37% (active).

As to `CCOc1cc(C2c3c(oc4ccccc4c3=O)C(=O)N2Cc2ccc3c(c2)OCO3)ccc1O` (centres undefined), the survival is 81%.

Regarding `COc1cc(Cl)c(S(=O)(=O)NCCc2c(C)[nH]c3c(C)cccc23)cc1Cl`, the survival was 57%.

On to `O=C(NCCc1ccc(Cl)cc1)c1ccc(CSCc2ccc(Cl)cc2)o1`, for which the survival was 83%.

In the case of `CC1=C(C(=O)Nc2ccc(C)cc2C)C(c2cccn2C)n2ncnc2N1` (centres undefined), the survival was 91%.

`Cn1cnnc1SCC(=O)O`: the survival is 85%.

Consider `CCCCOC(=O)Cc1c(C)[nH]c(=O)[nH]c1=O`, for which the survival is 114%.

`CCCN(C(=O)c1cc2c(=O)oc3ccccc3c2s1)c1cccc(Cl)c1`: the survival was 47%.

`CN1CCN(C(CNC(=O)C(=O)Nc2ccc(Cl)cc2)c2cccnc2)CC1` (centres undefined): the survival is 86%.

As to `Cc1cn2c(=O)cc(COC(=O)c3ccc(NC(=O)c4ccc(F)cc4)cc3)nc2s1`, the survival is 96%.

For `CCOC(=O)CSc1nc2ccccc2c(=O)n1-c1cccc(C)c1`, the survival was 31% (active).

Regarding `CC(NC(=O)c1cc2ccccn2n1)c1ccccc1` (centres undefined), the survival is 75%.

For `Cc1ccc(N2C(=O)c3n[nH]c(C)c3C2c2ccc(C(C)C)cc2)cc1` (centres undefined), the survival is 39% (active).

On to `Cc1cccc2c1-c1sc(C(=O)N(C)c3cccc(C(F)(F)F)c3)cc1CO2`, for which the survival is 52%.

On to `COc1ccc(N2C(=O)CSC23C(=O)N(CC(=O)NCCc2ccccc2)c2ccccc23)cc1` (centres undefined), for which the survival was 94%.

As for `Cc1ccc(C)c(NC(=O)CCn2nc(C)c3c(C)n(-c4ccccc4)nc3c2=O)c1`, the survival was 37% (active).

For `Cc1nc2nc(SCC(=O)NC3CCC(C)CC3)nn2c(C)c1Cc1ccccc1` (centres undefined), the survival is 92%.

Turning to `CCc1ccc2c(c1)C1(NN=C(c3ccccc3)S1)C(=O)N2` (centres undefined), the survival is 0% (active).

Consider `Cc1cc(C)c(NC(=O)C2CCN(c3nn4c(=O)cc(C)nc4s3)CC2)c(C)c1`, for which the survival is 103%.

As to `COc1ccc(-c2cc(C(=O)Nc3ccc(C#N)cc3)no2)cc1`, the survival was 46%.

Turning to `CCCSCCCNC(=O)C1CCN(c2nc3ccccc3nc2C(F)(F)F)CC1`, the survival is 0% (active).

As to `COc1cc(OC)cc(C(=O)Nc2cc3c(cc2N2CCCCC2)n(C)c(=O)n3C)c1`, the survival is 83%.

For the molecule `Cc1cccc(N2CCN(C3(c4ccccc4)C(=O)c4ccccc4C3=O)CC2)c1C`, the survival was 79%.

With `O=C(CSCc1ccc(F)cc1)N1CCc2c([nH]c3ccccc23)C1c1ccccc1` (centres undefined), the survival was 101%.

As to `CC(C)OCCCn1c(SCc2ccccc2C#N)nc2c(sc3ccccc32)c1=O`, the survival was 87%.

As to `COc1ccc(C(=O)N2CC(=O)Nc3ccc(Br)cc3C2c2ccc(F)cc2)cc1OC` (centres undefined), the survival is 48%.

Turning to `CCCCOC(=O)c1ccc(NC(=O)c2cc(-c3ccccc3)on2)cc1`, the survival was 91%.

For `O=C(NCCc1ccccc1)c1cc(-c2cccc(Cl)c2)on1`, the survival is 76%.

In the case of `COc1ccccc1NC(=O)C1CCC(CNS(=O)(=O)c2ccc3c(c2)CC(C)N3C(C)=O)CC1` (centres undefined), the survival was 58%.

With `CCOc1ccc(CCNC(=O)CCCc2nnc3n(CC)c(=O)c4sccc4n23)cc1OCC`, the survival was 92%.

As for `O=S(=O)(c1ccccc1)N1CCC(O)(c2ccccc2)C2CCCCC21` (centres undefined), the survival was 73%.

`COc1ccc(CC(=O)NCc2ccc3c(c2)CCN3C(C)=O)cc1`: the survival was 96%.

For `Cc1cc(Nc2ccc(Br)cc2)n2nc(-c3ccccc3C)nc2n1`, the survival was 27% (active).

For `COc1ccc(N(C)C(C)=O)cc1`, the survival is 91%.

For the molecule `COc1ccccc1CNC(=O)CSc1nc2nc(C)c(Cc3ccccc3C)c(C)n2n1`, the survival was 118%.

With `CCOC(=O)c1c(N)sc2c1CN(C(=O)OC)N(C(=O)OC)C2`, the survival was 112%.

As for `O=C(Nc1nnc(S(=O)(=O)N2CCCCC2)s1)c1ccc(F)cc1`, the survival was 79%.

With `CCOC(=O)c1c(-c2cccs2)csc1NC(C)=O`, the survival was 69%.

For `COc1cc(Nc2nc3ccccc3c3nnc(C)n23)cc(OC)c1`, the survival is 37% (active).

Consider `O=C(NCc1ccc(F)cc1)c1ccc2c(O)c(S(=O)(=O)c3ccccc3)c(=O)[nH]c2c1`, for which the survival is 66%.

For `CCCCNc1nc(Oc2ccc(OCC)nn2)nc(N2CCOCC2)n1`, the survival is 77%.

For the molecule `CCc1ccc2oc(-c3cc(NC(=O)c4cccnc4)cc(C)c3O)nc2c1`, the survival was 65%.

In the case of `CCOc1ccc(C(=O)c2cn(CC(=O)Nc3ccc(OC)cc3)c3cc4c(cc3c2=O)OCO4)cc1`, the survival was 69%.

Turning to `Cc1ccc(Cl)cc1NC(=O)CCCn1c(=O)c2cccn2c2ccccc21`, the survival was 61%.

Regarding `O=c1c2sc3ccccc3c2n(Cc2cccc(Cl)c2)c(=O)n1Cc1ccc(F)cc1`, the survival was 68% (active).

In the case of `Cn1c(CNc2nc(-c3ccccc3)cs2)nnc1SCC(=O)c1ccccc1`, the survival is 51% (active).

Take `CN(C)c1ccc(C(CC(=O)O)NC(=O)c2ccc(Cl)cc2)cc1` (centres undefined): the survival is 104%.

On to `CCC1CCCCN1CCCNC(=O)c1c(O)nc2cc(C)ccn2c1=O` (centres undefined), for which the survival was 80%.

As for `Cc1ccc(-n2ncc3c(NC4CCCCC4)ncnc32)cc1`, the survival was 88%.

As for `CCn1c(SCC(=O)Nc2ccccc2C(=O)OC)nc2ccsc2c1=O`, the survival was 94%.

Turning to `Cc1cc(C)cc(NC(=O)CSc2nc3ncccc3[nH]2)c1`, the survival was 76%.

Regarding `O=S(=O)(NCCSc1nnnn1-c1ccccc1)c1ccc(F)cc1`, the survival was 76%.

Turning to `C=C(C)Cn1c(=O)c2c(nc3n2CCN3c2cc(C)cc(C)c2)n(C)c1=O`, the survival was 81%.

For the molecule `CCC1=NN(C(=O)c2ccccc2O)C(O)(c2ccccc2)C1` (centres undefined), the survival was 1% (active).

As for `Cc1ccccc1CNCc1c(C(=O)O)c(C)n(Cc2ccc(F)cc2Cl)c1C`, the survival is 59%.

As to `Cc1nn(-c2ccccc2)c2sc(C(=O)Nc3ccc(Cl)cc3Cl)cc12`, the survival is 71%.

Take `COC(=O)c1sc2cccc(F)c2c1S(=O)(=O)NCc1ccc(F)cc1`: the survival is 103%.

With `CCc1ccc(NS(=O)(=O)c2ccc3[nH]cc(C(=O)NCc4ccc(C)cc4)c(=O)c3c2)cc1`, the survival is 65%.

Regarding `Cc1ccc(NC2=C(c3ccc(C(F)(F)F)cc3)C(=O)c3ccccc32)cc1C`, the survival was 69%.

For `Cc1ccccc1C(=O)Nc1sc2c(c1C(=O)N1CCCCC1)CCC(C)C2` (centres undefined), the survival is 49%.

For the molecule `Cc1cc(OC(=O)c2cc(-c3ccc4c(c3)OCCO4)on2)ccc1Cl`, the survival was -1% (active).

In the case of `CCc1ccc(NC(=O)N2CCOc3ccc(Cl)cc32)cc1`, the survival is 65%.

In the case of `Cc1nn(C(=O)c2ccccc2)c(C)c1Sc1ccc(Cl)cc1`, the survival is 10% (active).

Consider `CC(C)(C)C(=O)N1CCCC(c2nc3c(nnn3Cc3ccc(C(C)(C)C)cc3)c(=O)[nH]2)C1` (centres undefined), for which the survival is 1% (active).

Turning to `Cc1cccc(OCc2cc(=O)n3c(-c4ccccc4)csc3n2)c1C`, the survival was 77%.

As for `CC(C)CC(C(N)=O)N1C(=O)c2ccccc2C1=O` (centres undefined), the survival was 84%.

Take `Cc1ccc(-c2nc(SCc3ccc(Br)cc3)n3[nH]c(=O)cc3n2)cc1`: the survival is 37% (active).

In the case of `O=S1(=O)C=C(Sc2nc3ccccc3s2)c2ccccc21`, the survival is 4% (active).

`Cc1ccc(OCCn2cc(C(=O)c3cccs3)c3ccccc32)cc1`: the survival is 69%.

As to `Cc1ccc(NC(=O)NCCOCCn2c(=O)oc3ccccc32)cc1C`, the survival is 86%.

As for `COc1ccc(-n2nc3ccc(NC(=O)c4cccc(OCCC(C)C)c4)cc3n2)cc1`, the survival was 121%.

On to `O=C(CSc1nc2ccccc2nc1Cc1ccc(Cl)cc1)N1CCc2ccccc21`, for which the survival is 93%.

With `Cc1ccc2nc(Nc3ccc(C)c(F)c3)c3nncn3c2c1`, the survival is 38% (active).

As to `Cc1cccc(N2CCN(C(=O)c3cnc4c(C)cccn4c3=O)CC2C)c1` (centres undefined), the survival is 32% (active).

Consider `Cc1ccc(SCC(=O)Nc2ccc(O)c(-c3nc4cc(C)ccc4o3)c2)cc1`, for which the survival was 64%.

In the case of `CCN(C(=O)CSc1nc2ccccc2nc1Cc1ccc(F)cc1)c1cccc(C)c1`, the survival is 86%.

For `CCc1cccc(C)c1NC(=O)CN1CCCN(Cc2ccccc2Cl)S1(=O)=O`, the survival was 55%.

With `COc1ccc(-c2nc3ccccc3s2)cc1NC(=O)COc1ccc(C)cc1`, the survival was 129%.

Regarding `CCOC(=O)c1ccc(NC(=O)CCn2c(=O)c3cccn3c3ccccc32)cc1`, the survival was 91%.

As to `COc1ccc(CCNC(=O)C2CCCN(S(=O)(=O)c3ccc4c(c3)oc(=O)n4C)C2)cc1OC` (centres undefined), the survival was 72%.

For `Cc1ccc2nc(-c3ccccn3)c(Nc3ccccc3C)n2c1`, the survival was 15%.

Regarding `Cc1ccc(-n2ncc(C(=O)N3CCN(C4CCCCC4)CC3)c2C2CCN(C(=O)OC(C)(C)C)CC2)cc1`, the survival is 82%.

`O=c1c2oc3ccccc3c2n(Cc2ccc(Cl)cc2)c(=O)n1Cc1ccc2c(c1)OCO2`: the survival was 66%.

On to `COc1ccc(C(=O)Nc2cccc(C(=O)OCc3cc(=O)n4nc(C5CC5)sc4n3)c2)cc1`, for which the survival was 115%.

Consider `Cn1c(=O)oc2cc(S(=O)(=O)NC(Cc3ccccc3)C(=O)NCc3ccccc3Cl)ccc21` (centres undefined), for which the survival is 110%.

Regarding `Clc1cccc(-n2ncc3c(N4CCN(Cc5ccccc5)CC4)ncnc32)c1`, the survival is 25% (active).

As for `Cc1ccc(OCCSc2nc3ccccc3n2CC(=O)N2CCOCC2)cc1`, the survival was 96%.

With `Cc1ccccc1CSc1cn(CC(=O)N2CCCCCC2)c2ccccc12`, the survival is 68%.

For `Cc1nc(-n2nc(C)c(CCC(C)C)c2C)sc1C(=O)Nc1ccc(Br)cc1`, the survival is 50%.

Turning to `Cc1ccc(C)c(Cn2c(=O)n(CCCC(=O)NCc3ccc4c(c3)OCO4)c(=O)c3sccc32)c1`, the survival was 74%.

Regarding `CCOC(=O)N1CCc2c(sc3c2c(=O)n(Cc2ccccc2)c(=O)n3CC(=O)Nc2ccc(C)cc2C)C1`, the survival was 71%.
